Screens from PubChem BioAssay.
MITF primary: blocks human microphthalmia-associated transcription factor; inhibition, % at 2.6 µM; 650,000 tested, 0.91% active; AID 1259374; O75030; AlphaScreen MITF homodimerization, bead proximity signal; in the data active = inhibition above about 50%;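 note: 0% = vehicle wells with protein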
Target sequence (O75030 whole entry, looked up): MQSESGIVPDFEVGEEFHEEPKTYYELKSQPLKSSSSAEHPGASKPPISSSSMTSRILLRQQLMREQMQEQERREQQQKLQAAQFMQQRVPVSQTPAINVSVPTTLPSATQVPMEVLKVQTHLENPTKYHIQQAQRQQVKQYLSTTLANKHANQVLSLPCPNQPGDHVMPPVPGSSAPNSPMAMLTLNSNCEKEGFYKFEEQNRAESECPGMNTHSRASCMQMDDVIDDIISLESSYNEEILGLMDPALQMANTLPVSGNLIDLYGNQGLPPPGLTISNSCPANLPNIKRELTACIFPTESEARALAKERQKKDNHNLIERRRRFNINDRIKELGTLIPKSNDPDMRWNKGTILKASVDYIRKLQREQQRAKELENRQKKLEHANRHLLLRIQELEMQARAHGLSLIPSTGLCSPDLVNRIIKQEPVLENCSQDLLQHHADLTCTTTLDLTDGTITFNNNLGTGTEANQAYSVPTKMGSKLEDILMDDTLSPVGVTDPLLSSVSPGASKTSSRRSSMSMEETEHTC
FBW7 activator: human FBW7 E3 ligase activation, primary screen; Q969H0; AlphaScreen FBW7–phospho-cyclin E peptide binding, activator screen; normalized activity (activation), % at 26.1 µM; 650,000 tested, 0.13% active; AID 1259310; in the data active = normalized activity above about 1.9%;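 note: purified mutant Fbw7 with reduced substrate affinity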
TEAD-YAP block: TEAD-YAP interaction inhibition; HEK-TIYL cells, TEAD-Gal4/YAP UAS-luciferase luminescence; inhibition, % at 9.12 µM; 640,000 tested, 1.4% active; in the data active = inhibition above about 32%;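 note: 0% = median of test compound wells and 100% = reference inhibitor wells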
GPR151 ag: human GPR151 activation; Q8TDV0; PathHunter beta-arrestin GPR151 cells, luminescence; activation, % at 11.2 µM; 650,000 tested, 1% active; AID 1508602; in the data active = activation above about 4.9%;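 note: 0% = median of compound wells and 100% = cells with positive control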
MITF inh conf: human MITF inhibition, confirmation. AlphaScreen MITF homodimerization, biotin/His-MITF beads. shares compounds with MITF primary. inhibition, % at 2.6 µM. 4,700 tested, 16% active;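 active = inhibition above a cutoff derived from the DMSO control wells, cut at about 28% in these data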;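 note: 0% = MITF dimer wells with DMSO only; inhibitors lower the bead chemiluminescence by keeping MITF from dimerizing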
AlphaScreen DR: AlphaScreen optical interference, dose response counter-screen. shares compounds with MITF primary. AlphaScreen optical interference counterscreen, cell-free. IC50, µM. 480 tested, 6% active. AID 1259373; call rule not given here
AlphaScreen intf2: counter-screen: compounds optically interfering with AlphaScreen. shares compounds with MITF primary. LysRS AlphaScreen counterscreen, signal interference, triplicate. inhibition, % at 2.6 µM. 4,700 tested, 7.6% active. AID 1259376;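 active = inhibition above a cutoff derived from the DMSO control wells, cut at about 30% in these data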
An asterisk follows results filed as active; nt = not tested or not shown. Hits are enriched below; roughly 3.5% of the tested compounds scored in any of these assays.

SMILES | MITF primary | FBW7 activator | TEAD-YAP block | GPR151 ag | MITF inh conf | AlphaScreen intf2 | others
CNc1nc(-c2ccccn2)nnc1-c1ccccc1 | 108.4* | -0.5 | -5.5 | -1.3 | 107.1* | 97.7*
O=C(Nc1cccc(Br)c1)Nc1nnc(N2CCCCCC2)s1 | 0.5 | 0.1 | -6.8 | 0.0 | nt | nt
CSc1ccc(CN2CCN(CCCc3ccccc3)CC2)cc1 | 63.5* | -0.1 | 1.5 | 4.1 | 0.1 | 2.6
COc1cc(/C=C2\C(=O)ON=C2C)cc(Cl)c1OC(C)C | 75.4* | 0.0 | -3.6 | -0.2 | nt | nt
C=CCNC(=O)COC(=O)c1cc(-c2ccco2)nc2ccccc12 | 56.7* | 0.0 | 5.9 | 0.0 | 64.6* | 0.5 | AlphaScreen DR=>6.94
CC(C)Sc1nnc(NC(=O)c2ccccc2Br)s1 | 1.1 | -0.1 | -4.8 | 0.2 | nt | nt
COc1ccc(/C=C/C(=O)C(C)(C)O)cc1 | 58.2* | 0.1 | -6.9 | 1.7 | -4.0 | 6.3
CN=C(C)c1c(O)c2ccccc2oc1=O | -21.7 | 0.2 | 9.2 | -0.2 | nt | nt
O=C1/C(=C/c2ccc(-c3ccc(Cl)c(Cl)c3)o2)C=C(c2ccccc2)N1c1cccc(O)c1 | 9.3 | 0.7 | 4.7 | -0.9 | nt | nt
CCCn1cc(NC(=O)c2cc(-c3ccccc3N)no2)cn1 | 73.2* | 0.0 | -17.5 | 1.2 | -17.4 | -1.0
COc1ccc(CN2CCN(CCOc3ccc([N+](=O)[O-])c(C)c3)CC2)c(OC)c1OC | 82.5* | 0.0 | 5.8 | 0.2 | -2.2 | 8.6
O=C(c1ccncc1)N1CCN(Cc2ccco2)CC1 | 75.6* | 0.0 | -10.5 | -0.6 | 4.2 | 0.4
COc1ccc(C(=O)N2CCN(Cc3cccc(Cl)c3)CC2)cc1OC | 51.2* | 0.0 | -3.0 | -2.0 | 5.2 | 12.3
COc1ccc2ncc(C(=O)c3ccc(C)cc3)c(N3CCOCC3)c2c1 | 3.1 | -0.1 | -1.5 | 2.4 | nt | nt
Cc1ncc2c(c1CNC(=O)c1ccoc1C)CCN(C(=O)c1cn3ccsc3n1)C2 | 1.4 | -0.3 | -4.0 | 1.8 | nt | nt
N#CC(C#N)=C(N)/C(C#N)=C/c1ccc([N+](=O)[O-])o1 | 84.3* | -0.9 | 5.5 | 1.1 | 66.5* | 5.7 | AlphaScreen DR=>6.48
COc1ccc(S(=O)(=O)N(Cc2ccc(OC)c(OC)c2)Cc2ccccn2)cc1 | 7.9 | -0.1 | 1.3 | 1.4 | nt | nt
NC(=O)c1ccccc1Nc1cc(Oc2ccc(N3CCNCC3)cc2)ncc1C(F)(F)F | -12.5 | 0.7 | 3.1 | -1.7 | nt | nt
O=C1CN(C(=O)c2ccc(S(=O)(=O)N3CCCCC3)cc2)C(c2ccccc2)c2cc(Cl)ccc2N1 (centres undefined) | 11.0 | -0.4 | -9.4 | -0.1 | nt | nt
CCS(=O)(=O)N1CCN(Cc2nc3ccc(OC)cc3[nH]2)CC1 | 62.4* | -0.5 | -7.1 | -2.1 | 13.8 | 22.1
COc1cc(CN2CCN3CCCC3C2C)cc(OC)c1O (centres undefined) | 13.7 | 0.0 | 4.2 | -1.0 | nt | nt
COc1ccc(OC)c(CN2CCN(C(=O)c3cccc4ccccc34)CC2)c1 | 48.4 | -0.5 | -1.9 | -0.2 | nt | nt
C/C(=N\NC(=O)c1cccc(Cl)c1)c1ccc([N+](=O)[O-])o1 | 18.7 | 1.1 | -12.8 | -1.1 | nt | nt
CCCN(CCO)Cc1ccccc1C(F)(F)F | 51.1* | 0.1 | 6.0 | -0.4 | 11.1 | 12.2
Cc1ccc2nsnc2c1NC(=O)c1ncn[nH]1 | 52.5* | -0.4 | 4.9 | 0.9 | 11.5 | 4.3
SMILES | MITF primary | FBW7 activator | TEAD-YAP block | GPR151 ag | MITF inh conf | AlphaScreen intf2 | others
N#CC1=C(N)N(c2ncn[nH]2)C2=C(C(=O)CC(c3ccccc3)C2)C1c1ccc(Cl)cc1 (centres undefined) | -4.3 | 0.1 | 1.9 | 0.8 | nt | nt
Clc1ccc(OCC#CCn2ccnc2)cc1 | 58.3* | 0.3 | 4.6 | 2.2 | 23.4 | 16.2
COc1ccc(S(=O)(=O)N/N=C/c2cc3c(cc2Cl)OCO3)cc1 | 2.0 | 0.1 | -9.8 | -0.6 | nt | nt
Cc1ccc(N2CC(C(=O)Nc3nc4ccccc4s3)CC2=O)cc1Cl (centres undefined) | 10.8 | -0.1 | 10.7 | 0.3 | nt | nt
CCCN(CCO)Cc1cccc2ccccc12 | -4.2 | -0.2 | -3.0 | 1.5 | nt | nt
CN(c1cccc(NS(=O)(=O)c2ccc3ccccc3c2)c1)S(C)(=O)=O | -0.3 | -0.1 | 5.1 | -0.4 | nt | nt
O=C(N/N=C/C=C/c1ccco1)c1ccncc1 | 67.5* | -0.5 | 5.0 | -0.3 | 75.6* | -2.6 | AlphaScreen DR=>6.48
Cc1ccc(N2C(=O)CC(c3ccccc3)C3=C2CC(C)(C)CC3=O)cc1 (centres undefined) | 10.7 | -0.4 | 10.5 | -2.0 | nt | nt
Clc1cc(CNC2CCN(Cc3ccccc3)CC2)cc2c1OCCO2 | 58.0* | -0.2 | 3.1 | -0.1 | 10.2 | 10.3
CC1CN(CC(=O)NCC(c2cccnc2)N2CCOCC2)Cc2ccccc2O1 (centres undefined) | 15.5 | 0.1 | -0.4 | 0.6 | nt | nt
CS(=O)(=O)N1CCN(Cc2ccco2)CC1 | 31.1 | -0.2 | -1.4 | -0.6 | nt | nt
O=C(CNCc1ccc(F)cc1)Nc1ccccc1N1CCOCC1 | 63.1* | 0.0 | -0.3 | -0.9 | -1.3 | 8.5
Cn1c(SCC(=O)Nc2ccc3c(c2)OCO3)nnc1-c1c[nH]c2ccccc12 | -10.4 | 0.1 | 11.2 | -0.2 | nt | nt
CCc1nc(NCCCCCO)c2nnn(Cc3ccccc3F)c2n1 | 58.9* | 0.1 | 11.9 | 1.2 | 5.7 | 15.1
COc1ccc(CN2CCN(CCOCCOc3ccccc3)CC2)c(OC)c1OC | 75.1* | -0.6 | 6.3 | 0.2 | -11.6 | -3.0
Cc1ccn2cc(-c3ccc(NC(=O)CCc4ccccc4)cc3)nc2n1 | -8.6 | 0.1 | -26.0 | -1.8 | nt | nt
O=C(CN1CCC(Cn2cnc3ccccc32)CC1)Nc1cccc(F)c1 | 54.3* | -0.1 | 1.7 | 3.0 | 6.0 | 8.5
COc1ccc(CN2CCN(Cc3ccc4c(c3)OCO4)CC2)cc1OC | 81.6* | -0.1 | -1.3 | 0.0 | 10.9 | 9.2
O=C(c1cccc(F)c1)N1CCN(Cc2ccncc2)CC1 | 78.4* | 0.6 | -7.3 | -1.7 | 63.5* | -6.3 | AlphaScreen DR=>5.66
CC1CCCCC1NC(=O)CNC(=S)N(Cc1cccs1)C1CCCCC1 (centres undefined) | -15.2 | 0.1 | -13.6 | -0.2 | nt | nt
COc1cccc(CN2CCN(Cc3ccc(Cl)cc3)CC2)c1OC | 70.4* | 0.0 | -9.7 | 0.6 | 2.4 | 7.9
COC(=O)N/N=C\c1ccc(OC(=O)c2ccco2)cc1 | 4.5 | 0.7 | -1.8 | -4.1 | nt | nt
COc1cccc(/C=N\N=c2\sc3ccccc3n2C)c1OC | 18.6 | -0.1 | -46.6 | 0.1 | nt | nt
COc1ccccc1N1CCN(C2CCN(C(=O)c3cccc4ccccc34)CC2)CC1 | 75.0* | 0.1 | 9.3 | 0.1 | -0.8 | 4.5
O=C(NNC(=S)Nc1ccc2c(c1)OCO2)c1ccccn1 | 116.9* | -1.5 | -46.9 | -2.4 | 95.7* | 91.2*
CCOC(=O)C1=C(c2ccccc2)N=c2s/c(=C\c3ccco3)c(=O)n2C1c1cccs1 (centres undefined) | 27.2 | 0.6 | -1.0 | 0.1 | nt | nt
COc1ccc(CN2CCN(Cc3ccc(Cl)cc3)CC2)c(OC)c1OC | 81.7* | -0.1 | 10.2 | -1.1 | 9.9 | 18.0
N#C/C(=C/Nc1ccc(F)c([N+](=O)[O-])c1)c1nc(-c2ccccc2)cs1 | 10.7 | -0.1 | 7.3 | 3.5 | nt | nt
Brc1ccccc1CN1CCN(Cc2ccco2)CC1 | 78.5* | -0.3 | -30.4 | -1.1 | -4.1 | 10.7
